Measurements published in ChEMBL document CHEMBL1201862, “PubChem BioAssay data set” (2004).
The whole screen tested about 400,000 compounds, of which about 2,100 (0.53%) were called active. About 14% were inconclusive and are not listed. The sample holds actives, similar compounds and a random draw of the others, so the mix is not that of the screen. No rule for the calls is given here.

molecular target: Ataxin-2 (Homo sapiens) (UniProt Q99700); assay: qHTS for Inhibitors of ATXN expression.; assay type: functional
Sequence (Q99700 whole entry): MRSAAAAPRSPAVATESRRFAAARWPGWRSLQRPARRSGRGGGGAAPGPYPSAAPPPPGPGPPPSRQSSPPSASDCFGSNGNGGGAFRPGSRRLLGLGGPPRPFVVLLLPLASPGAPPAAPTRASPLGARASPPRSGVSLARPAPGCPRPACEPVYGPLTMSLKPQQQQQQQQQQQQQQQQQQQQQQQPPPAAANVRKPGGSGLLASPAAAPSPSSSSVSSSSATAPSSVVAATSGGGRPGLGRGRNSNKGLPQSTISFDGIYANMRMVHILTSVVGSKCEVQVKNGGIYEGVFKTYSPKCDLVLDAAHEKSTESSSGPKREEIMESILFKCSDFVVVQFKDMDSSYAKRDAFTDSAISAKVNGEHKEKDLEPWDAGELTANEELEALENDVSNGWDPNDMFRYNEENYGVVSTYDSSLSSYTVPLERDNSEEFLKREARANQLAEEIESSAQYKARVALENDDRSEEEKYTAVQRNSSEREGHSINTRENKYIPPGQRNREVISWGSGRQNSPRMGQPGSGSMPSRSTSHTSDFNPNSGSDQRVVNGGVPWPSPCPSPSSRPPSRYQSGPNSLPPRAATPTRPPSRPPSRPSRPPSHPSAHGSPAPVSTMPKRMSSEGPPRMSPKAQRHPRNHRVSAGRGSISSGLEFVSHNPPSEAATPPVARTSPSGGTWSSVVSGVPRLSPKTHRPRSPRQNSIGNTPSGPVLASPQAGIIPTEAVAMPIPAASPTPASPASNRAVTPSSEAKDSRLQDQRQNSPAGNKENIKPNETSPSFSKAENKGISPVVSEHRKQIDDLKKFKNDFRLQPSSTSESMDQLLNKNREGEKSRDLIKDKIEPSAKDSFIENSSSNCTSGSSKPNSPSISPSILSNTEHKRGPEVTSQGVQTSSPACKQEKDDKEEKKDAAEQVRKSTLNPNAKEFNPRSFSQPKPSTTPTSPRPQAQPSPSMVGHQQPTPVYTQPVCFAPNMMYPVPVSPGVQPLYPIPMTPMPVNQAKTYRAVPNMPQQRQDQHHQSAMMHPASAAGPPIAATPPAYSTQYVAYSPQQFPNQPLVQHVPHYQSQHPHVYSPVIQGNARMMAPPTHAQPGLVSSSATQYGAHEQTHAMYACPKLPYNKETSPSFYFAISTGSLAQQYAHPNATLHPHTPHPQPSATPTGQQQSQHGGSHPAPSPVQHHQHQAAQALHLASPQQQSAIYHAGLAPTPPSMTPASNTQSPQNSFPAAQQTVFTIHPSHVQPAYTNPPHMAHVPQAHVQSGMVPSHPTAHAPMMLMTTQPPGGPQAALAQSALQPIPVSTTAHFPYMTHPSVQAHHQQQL

Row | Compound | Potency
1 | O=S(=O)(O)c1cccc2cccc(Nc3ccccc3)c12 | inactive
2 | Cc1ccc(NCC(=O)Nc2ccc(Br)cc2)cc1C | inactive
3 | CCCCCCc1cc2cc(C(=O)NC)c(=N)oc2cc1O | inactive
4 | Cc1nn(Cc2ccccc2)c(Cl)c1/C=N/NC(=O)c1cccnc1 | inactive
5 | COC(=O)c1cc(NC(=O)CN2CCN(C(C)=O)CC2)cc(C(=O)OC)c1 | inactive
6 | COc1ccc(OCc2nc3ccccc3n2C(C)C)cc1 | inactive
7 | C=CCC(Nc1ccccc1)C12C=CC(O1)C(C(=O)OC)=C2C(=O)OC (configuration not stated) | 39.8 µM (active)
8 | Cc1ccc(F)cc1NC(=O)N1CCCN(c2ccc(C(F)(F)F)cn2)CC1 | inactive
9 | COc1ccc(NC(=O)COC(=O)c2[nH]nc3ccccc23)c(OC)c1 | inactive
10 | C=C1C(=O)[C@]23C[C@H]1CC[C@H]2[C@]1(C)[C@@H](O)CC[C@@](C)(C(=O)O)[C@H]1C[C@@H]3O | 12.6 µM (active)
11 | COc1ccc(/C=C2/SC(=S)N(CCCC(=O)N3CCN(C)CC3)C2=O)cc1 | 17.8 µM (active)
12 | O=C1/C(=C/c2cccc(F)c2)Oc2cc(O)ccc21 | inactive
13 | CCCCC(NC(=O)Cc1c(C)c2cc3c4c(oc3cc2oc1=O)CCCC4)C(=O)O (configuration not stated) | inactive
14 | C[n+]1c(/C=C/c2ccc(O)cc2)ccc2ccccc21 | 26.7 µM (active)
15 | CC(=O)Nc1cccc(C(=O)/C=C/c2ccc(Br)cc2)c1 | 20 µM (active)
16 | C/C(=N\NC(=O)CN1CCN(c2ccc(F)cc2)CC1)c1ccco1 | inactive
17 | COc1ccc(-n2nc3c(N4CCCC(C(=O)NCc5ccc(C)cc5)C4)nnc(C)c3c2C)cc1 (configuration not stated) | 17.8 µM (active)
18 | COCCCNC(=S)N/N=C/c1ccc2c(c1)OCO2 | inactive
19 | Nc1ccc2c3c(cccc13)C(=O)N(c1ccccc1)C2=O | inactive
20 | N=c1oc2c3c4c(cc2cc1C(=O)Nc1ccccc1)CCCN4CCC3 | inactive
21 | CC1CCN(c2nc(CN3CCCCC3)nc3scc(-c4ccccc4)c23)CC1 | 22.4 µM (active)

Row | Compound | Potency
22 | N#Cc1sc2nc(C3CC3)cc(-c3ccc(Cl)cc3)c2c1N | inactive
23 | Cc1ccc2cccc(OCC(=O)Nc3ccc4c(c3)OCO4)c2n1 | inactive
24 | N=C(N)NS(=O)(=O)c1ccc(NC(=S)NC(=O)Cc2ccc(Cl)cc2)cc1 | inactive
25 | FC(F)(F)c1cc(-c2cccs2)nc2cc(-c3cccs3)nn12 | inactive
26 | Cc1ccc(C(C)NC(=O)C2CCCC2)c(C)c1 (configuration not stated) | inactive
27 | O=C(CN1C(=O)/C(=C\c2cccc(Br)c2)Oc2ccccc21)NCCCN1CCOCC1 | 39.8 µM (active)
28 | Cc1ccc(C)c(NC(=O)c2ccc3c(=O)n4c(nc3c2)CCC4)c1 | inactive
29 | CCn1c(SC(C)C(=O)Nc2nnc(C)s2)nnc1-c1ccco1 (configuration not stated) | inactive
30 | CC(C)CC1C(=O)N(Cc2cn(CCC3OCCCO3)nn2)CCS(=O)(=O)N1Cc1ccc(-c2ccc(Cl)nc2)cc1 (configuration not stated) | 31.6 µM (active)
31 | COCCCn1c(=O)/c(=C/c2ccccc2OC(C)C)s/c1=C(\C#N)C(=O)Nc1ccc(C(=O)O)cc1 | inactive
32 | CCn1cc(C2N3CC4(C)CN2CC(C)(C3)C4=O)c2ccccc21 (configuration not stated) | inactive
33 | COC(=O)c1ccc(CSc2nc(C(F)F)cc(C)c2C#N)o1 | inactive
34 | COCCCn1c(=N)c(C(=O)NCc2ccco2)cc2c(=O)n3cccc(C)c3nc21 | inactive
35 | CCN(CC)C(=O)c1ccc2c3c(cccc13)C(=O)N(CCc1ccc(OC)c(OC)c1)C2=O | 28.2 µM (active)
36 | CCOCCCn1c(=N)c(C(=O)NC2CCCC2)cc2c(=O)n3cc(C)ccc3nc21 | inactive
37 | Cc1ccc(S(=O)(=O)c2cc3ccccc3oc2=O)cc1 | inactive
38 | Nc1nc(CCl)nc(Nc2ccccc2)n1 | 28.2 µM (active)
39 | CCOC(=O)C1(C)C=C(Nc2ccc(NC(C)=O)cc2)C(=O)N1c1ccc(NC(C)=O)cc1 (configuration not stated) | inactive
40 | Cc1cccc(N2CC(c3nc4ccccc4n3C)CC2=O)c1C (configuration not stated) | inactive
41 | Cc1cc2oc(=O)cc(Cn3ncc(Cl)c(Cl)c3=O)c2cc1Cl | 39.8 µM (active)
42 | O=C(CN1C(=O)NC2(CCCC2)C1=O)Nc1nc(-c2ccccc2)cs1 | inactive

Row | Compound | Potency
43 | COc1cccc(N=Nc2ccc3cccnc3c2O)c1 | 11.2 µM (active)
44 | NC(=O)NN=C1CCN2CCCc3cccc1c32 | inactive
45 | CN(CCC#N)C(=O)COC(=O)c1c2c(nc3ccccc13)/C(=C\c1ccco1)CC2 | inactive
46 | O=C(CCCCl)Oc1ccc2cc(-c3ccc4ccccc4n3)c(=O)oc2c1 | inactive
47 | O=C(N/N=C/c1cc([N+](=O)[O-])ccc1O)c1ccc2c(c1)OCCO2 | 50.1 µM (active)
48 | Fc1ccc(C2CC(c3cccs3)=NN2c2ccccc2)cc1 (configuration not stated) | inactive
49 | Cc1ccc2nc(Cl)c(CNCc3ccccc3)cc2c1 | inactive
50 | Cc1cc(-c2ccnc(-n3ncc(C(=O)NC(C)(C)CO)c3C3CC3)n2)c(C)s1 | inactive
51 | CCn1nc(NC(=O)C(C)C)c2cc3cccc(C)c3nc21 | inactive
52 | CSc1nnc(N2C(=O)C(O)=C(C(=O)c3ccco3)C2c2ccc(F)cc2)s1 (configuration not stated) | inactive
53 | Brc1ccc(-c2nnc3sc(CNCc4ccc5c(c4)OCO5)cn23)cc1 | inactive
54 | Cc1ccc(-c2nnc(NC3CCCCC3)c3ccccc23)cc1S(=O)(=O)N1CCN(C)CC1 | 11.2 µM (active)
55 | Cc1ccc(O)c(C(=O)c2cc(C#N)c(=O)n(-c3nccs3)c2)c1 | inactive
56 | NC(Cc1ccc([N+](=O)[O-])cc1)=NOC(=O)C(c1ccccc1)c1ccccc1 | 25.1 µM (active)
57 | COc1ccc(OCC(=O)OCC(=O)NC2CCCCC2C)cc1 (configuration not stated) | inactive
58 | CCN(CC)CCNC(=O)c1cc2c(-c3ccc(Cl)cc3)nn(C)c2s1 | 22.4 µM (active)
59 | CCCCn1cc[n+](-c2nc3ccccc3nc2[N-]S(=O)(=O)c2ccc(Cl)cc2)c1 | inactive
60 | CCc1cc(=O)oc2c(C)c(O[C@@H]3O[C@H](CO)[C@@H](O)[C@H](O)[C@H]3O)ccc12 | inactive
61 | c1cc(-c2sc(-c3ccncc3)c(-c3ccncc3)c2-c2ccncc2)ccn1 | inactive
62 | C=C1CC2(OC1=O)c1ccccc1CCc1ccccc12 | 5.97 µM (active)
